Hits are enriched below; roughly 1.5% of the tested compounds scored in any of these assays.
Her2 expr inh: inhibitors of Her2 protein expression, primary screen, SKBR-3 cells, AlphaScreen, 66K library. 65,000 compounds, 0.69% hits. AID 645, 2007. HER2 level % of control, % at 10 µM. SKBR-3 HER2 protein level, 18-24 h; active compounds read low. Receptor tyrosine-protein kinase erbB-2 (Homo sapiens), P04626;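 active = HER2 level under 5% of the carrier-only control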;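 also: 100% = DMSO carrier and 0% = 500 nM PU-H71 HSP90 inhibitor; lower value means stronger loss of Her2 protein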
PKA inh: inhibitors of human PKA kinase activity, primary screen, biochemical, ATP-depletion luminescence, Kemptide substrate; cAMP-dependent protein kinase catalytic subunit alpha (Homo sapiens), P17612; PKA Kemptide phosphorylation, Kinase-Glo ATP luminescence; inhibition, % at 6 µM; 65,000 compounds, 0.1% hits;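 active = inhibition above the screen-wide mean inhibition plus 3 SD, cut at about 21% in these data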
SK-BR-3 tox 24h: SK-BR-3 proliferation inhibitors, primary screen, cell-based, human, 24 h; AID 847, 2007; 41,000 compounds, 0.47% hits; viability, % at 10 µM; SK-BR-3 viability, CellTiter-Glo ATP luminescence; active compounds read low;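 active = viability at or below the median of all test compounds minus 3 SD, in both replicates if run twice, cut at about 45% in these data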;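 also: 100% = median untreated cell wells and 0% = median positive control drug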
ROCK2 inh: inhibitors of human ROCK2 kinase, primary screen, biochemical, high-throughput, luminescence. Rho-associated protein kinase 2 (Homo sapiens), O75116. purified ROCK2, Kinase-Glo ATP depletion luminescence. inhibition, % at 6 µM. 60,000 compounds, 0.35% hits. AID 604, 2007;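 active = inhibition above the screen-wide mean inhibition plus 3 SD, cut at about 18% in these data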;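 also: plate controls were DMSO wells for no effect and Y-27632 control wells after no-enzyme background subtraction for full effect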
JNK3 inh: JNK3 kinase activity inhibitors, primary screen, biochemical, human, purified enzyme; Mitogen-activated protein kinase 10 (Homo sapiens), P53779; inhibition, % at 8 µM; 60,000 compounds, 0.61% hits; HTS; in the data active = inhibition above about 17%;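 also: 0% = DMSO and 100% = reference inhibitor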
Target sequence (P53779 whole entry, looked up): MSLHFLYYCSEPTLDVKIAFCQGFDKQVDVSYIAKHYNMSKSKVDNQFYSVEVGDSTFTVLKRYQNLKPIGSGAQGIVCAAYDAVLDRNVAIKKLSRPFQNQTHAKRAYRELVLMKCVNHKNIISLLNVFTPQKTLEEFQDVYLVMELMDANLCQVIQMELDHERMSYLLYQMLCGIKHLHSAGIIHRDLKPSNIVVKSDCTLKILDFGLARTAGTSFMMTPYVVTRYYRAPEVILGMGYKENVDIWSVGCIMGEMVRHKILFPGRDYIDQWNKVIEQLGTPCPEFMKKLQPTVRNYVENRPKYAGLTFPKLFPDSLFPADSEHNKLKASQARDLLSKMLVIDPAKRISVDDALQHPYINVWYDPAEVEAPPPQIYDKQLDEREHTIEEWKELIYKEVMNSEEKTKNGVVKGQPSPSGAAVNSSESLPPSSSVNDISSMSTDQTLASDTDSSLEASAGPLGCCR
* hit, by the source's call; . = no result shown.

SMILES | Her2 expr inh | PKA inh | SK-BR-3 tox 24h | ROCK2 inh | JNK3 inh
O=C(COn1nnc2ccc(Cl)cc21)NCc1ccccc1 | 99 | -1 | . | 4 | 2
CCCn1c(NC(=O)c2ccc(Cl)c(S(=O)(=O)N3CCCC3)c2)nc2ccccc21 | 64 | 15 | . | 6 | 7
CC1CCN(S(=O)(=O)c2ccc(S(=O)(=O)NCC3COCCO3)cc2)CC1 (stereo unspecified) | 85 | -5 | 78 | -4 | -7
CCOc1ccc(N2C(=O)CC(Sc3nc(C)cc(C)c3C#N)C2=O)cc1 (stereo unspecified) | -9.9* | 1 | 86 | 2 | -3
Cc1cc(-n2c(C)cc(C(=O)CSc3ccc4c(c3)OCCO4)c2C)no1 | 107 | 5 | . | 6 | 5
CCN1CCN(c2ncc(C(=O)Nc3cc(Cl)ccc3OC)c3ccccc23)CC1 | 63 | -3 | 33* | -3 | -5
CCOC(=O)N1CCN(C(=O)CSCc2nc(-c3ccccc3C)oc2C)CC1 | -23* | -2 | . | 1 | 7
CC(=O)c1cccc(NC(=O)C2CCCC2)c1 | 58 | . | 101 | . | .
O=C(N1CCCC1)n1c(Cc2ccccc2)nc2ccccc21 | 75 | 2 | . | 1 | 7
CCCCNC(=O)Nc1ccnn1C1CCCCC1 | 122 | -4 | 121 | . | .
Cc1cc(-n2c(C)cc(C(=O)CN3C(=O)NC4(CCCCC4)C3=O)c2C)no1 | 85 | 9 | . | 3 | 6
CCOc1cc(S(=O)(=O)NCCc2cccc(C)c2)c(OCC)cc1-n1cnnn1 | 3.6* | 8 | 83 | 3 | 0
O=C(CSc1nnnn1-c1ccc(Cl)cc1)N1CCc2ccccc2C1 | 106 | 5 | . | 2 | 0
Cc1cc(C(=O)CN2C(=O)NC3(CCCCC3)C2=O)c(C)n1Cc1ccc2c(c1)OCO2 | 97 | 11 | . | 22* | -5
COc1ccc(F)cc1S(=O)(=O)Nc1ccc(C)cc1 | 86 | 11 | 81 | 6 | -3
O=C(CSc1nnc(NC(=O)C2CCC2)s1)Nc1ccc(N2CCOCC2)cc1 | 85 | 7 | . | 5 | -2
CN(Cc1nc2ccccc2c(=O)[nH]1)CC(O)COCc1ccco1 (stereo unspecified) | 78 | 0 | . | -2 | -5
COc1ccccc1N1CCN(C(c2cccs2)c2nnnn2C2CCCC2)CC1 (stereo unspecified) | -30* | 3 | 92 | -1 | -4
COC(=O)c1sccc1NC(=O)C1CC=CCC1C(=O)O (stereo unspecified) | 113 | 13 | 108 | 9 | 28*
CC1(C)CC(=O)C2=C(C1)OC1=C(C(=O)CC(C)(C)C1)C2c1ccc(O)cc1O | -0.6* | -5 | . | -4 | 0
CC1CCN(C(=O)CSc2ccc3nnc(-c4ccc(F)cc4)n3n2)CC1 | 101 | 10 | . | 5 | 6
COC(=O)c1c(NC(=O)CSc2n[nH]c(N)n2)sc(C)c1C | 83 | 6 | . | 3 | 4
Cc1sc2ncnc(Sc3nnnn3-c3ccccc3)c2c1C | -14* | 2 | . | 4 | -3
N#Cc1nc(-c2cccs2)oc1NCc1ccc2c(c1)OCO2 | 86 | 0 | 73 | -13 | 6
COc1cc(C2NC(=O)NC(C)=C2C(=O)OCc2ccccc2)ccc1O (stereo unspecified) | 121 | 11 | . | 8 | 20*
SMILES | Her2 expr inh | PKA inh | SK-BR-3 tox 24h | ROCK2 inh | JNK3 inh
C#CCOC(=O)c1ccccc1C(=O)OCC#C | -22* | -2 | 86 | 4 | 0
Cc1cc(N2CCN(C3CCCC3)CC2)n2nc(C)c(-c3ccccc3)c2n1 | 168 | 7 | 93 | 4 | 0
COc1ccc(S(=O)(=O)Nc2ccc(O)c3ccccc23)cc1 | 3.4* | 8 | . | 6 | 2
Cn1c(C(=O)NCc2ccco2)cc2c(=O)[nH]c3ccccc3c21 | 84 | 5 | 90 | -2 | 47*
CCn1c(SCC(=O)N2c3ccccc3CCc3ccccc32)nc2c1c(=O)n(C)c(=O)n2C | -3.2* | 4 | . | 0 | -5
COC(=O)CCC(=O)c1oc2ccccc2c1N | 98 | 3 | 87 | 4 | 6
Cc1cccc(N2CCN(C(=O)c3cn(C)c(=O)c4c3c3ccccc3n4C)CC2)c1C | 47 | 1 | 103 | 169* | -1
Cc1cc(OCc2nn[nH]n2)c2c(C)c(Cc3ccccc3)c(=O)oc2c1 | 101 | 0 | 83 | 6 | 6
O=C(Nc1ccccc1C(=O)N1CCN(c2ccccc2)CC1)c1ccco1 | 130 | 5 | . | 5 | 0
Cc1ccccc1NC(=O)CSc1nc(N)c(C#N)c(-c2cccs2)c1C#N | 88 | 10 | 72 | 6 | 7
COc1cccc(NC(=O)CCS(=O)(=O)c2cccs2)c1 | 81 | -3 | 96 | -4 | 0
COc1ccc(C2=CC(c3ccc(Cl)cc3)n3cnnc3N2)cc1OC (stereo unspecified) | 91 | -2 | 40* | . | .
COc1ccc(Cl)cc1NC(=O)CCN1CCN(c2ccccc2C)CC1 | 86 | 11 | . | . | .
Nc1c(S(=O)(=O)c2cccc(Cl)c2)c2nc3ccccc3nc2n1/N=C/c1ccc(O)c(O)c1 | -13* | 31* | 2.7* | 1 | -2
CCOc1ccc(C2/C(=C(\O)c3ccc(OC)c(OC)c3)C(=O)C(=O)N2c2cc(C)on2)cc1OC (stereo unspecified) | 86 | 3 | 97 | 0 | -2
C(=N\c1nc2ccccc2n1CCN1CCCCC1)/c1cccs1 | 86 | 5 | 77 | 19* | -2
Cc1ccc(NC(=O)C2C3C=CC4(CN(Cc5cccnc5)C(=O)C24)O3)cc1F (stereo unspecified) | 79 | 6 | . | 0 | -1
OC(CN1CCN(c2cccc(C(F)(F)F)c2)CC1)c1c[nH]c2ccccc12 (stereo unspecified) | -22* | 1 | 75 | 4 | -1
O=C(NCc1ccco1)C(Cc1ccccc1)N1C(=O)c2ccccc2C1=O (stereo unspecified) | -20* | -4 | . | -6 | -12
Fc1ccc2nc3[nH]c4ccccc4c3nc2c1 | 56 | 0 | . | 4 | 37*
CC(C)N(C(=O)CSc1nnc(NC(=O)C2CCC2)s1)C(C)C | 115 | -2 | 42* | -1 | 5
Cn1nnc(NC(=O)COc2ccc(C3CCCCC3)cc2)n1 | 87 | 10 | 83 | 6 | 6
CCCCCC(=O)Nc1ccc(S(=O)(=O)Nc2nccnc2OC)cc1 | 90 | . | . | . | .
COc1cccc(N2CCN(c3c4c(nc5ncnn35)CCC4)CC2)c1 | 110 | 12 | 25* | . | .
O=C(CSc1nc2ccccc2nc1SCC(=O)N1CCCCC1)N1CCCCC1 | 85 | 7 | . | 4 | 6
CCOC(=O)c1ccc(NCc2ccc3c(c2)OCO3)cc1 | 97 | 9 | 43* | 4 | 1
CCOc1ccccc1N(CC(=O)N1CCOCC1)S(=O)(=O)c1ccccc1 | -21* | 2 | 91 | 0 | 1
CC1CCN(C(=O)CSc2nnc(-c3cc4ccccc4cc3O)n2Cc2ccco2)CC1 | 92 | 4 | 92 | 5 | 1
COc1cccc(CSc2nnc(-c3ccco3)n2C)c1 | 121 | 4 | 91 | 3 | -2
Cc1sc2ncnc(SCC(=O)c3cccs3)c2c1C | 58 | 12 | 85 | 6 | -2
